The list is not random: actives were taken first. Their share in the collection is about 3.7%.
GPR7 antag – human neuropeptides B/W receptor 1 antagonism. P48145. GPR7-expressing cells, fluorescence antagonist assay. inhibition, % at 4.4 µM. 290,000 tested, 1.1% active. AID 1861; in the data active means inhibition above about 16%, passing the limit was not always enough;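 further: cells stimulated with the agonist NPW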
Kir21 block – blocks the mouse Kir2.1 inward-rectifier potassium channel. B-score at 10 µM. HEK293-Kir2.1, FluxOR thallium flux fluorescence; active compounds read low. 310,000 tested, 0.85% active. P35561;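 active means fluorescence ratio B-score at or below minus 3 SD of library scores, with starting-brightness B-score within 2 SD, cut at about -4.2 in these data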;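 further: channel flux triggered by added potassium and thallium sulfate stimulus; B-score of peak minus minimum fluorescence over baseline after thallium stimulus; more negative B-score means stronger Kir2.1 block with less thallium influx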
TMEM16A inh – inhibitors of mouse TMEM16A calcium-activated chloride channel; Q8BHY3; HEK293 TMEM16A/YFP iodide influx fluorescence, ionomycin; 310,000 tested, 1.2% active; AID 588511; normalized B-score (activity score, 25-100; higher = stronger inhibition) at 10 µM;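 active means ratio plate-corrected score three or more library SD toward inhibition, starting fluorescence score within five deviations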;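 further: score derived from kinetic fluorescence span divided by baseline fluorescence per well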
TMEM16A act – activates or potentiates the mouse TMEM16A chloride channel; HEK293 TMEM16A/YFP-H148Q/I152L, iodide quench fluorescence; active compounds read low; B-score at 10 µM; 340,000 tested, 0.3% active; AID 623877;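 active means fluorescence-ratio B-score plate-corrected deviation score at least 3 library SD below zero, with starting fluorescence score within 5 deviations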;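 further: channel opened by trigger with iodide after compound preincubation; score built on the fluorescence ratio of max minus min over baseline; more negative score means more quench and so TMEM16A activation or potentiation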
CHT inh – inhibits the human high affinity choline transporter; B-score at 10 µM; Q9GZV3; AID 488975; CHT-expressing cells, membrane potential dye, choline response; active compounds read low; 310,000 tested, 0.86% active;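 active means B-score over 3 SD under the library average, and starting fluorescence ratio not unusually high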;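 further: choline stimulus applied at its EC90 after an EC20 pre-addition; B-score computed on integrated fluorescence ratio after choline addition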
CHT allo act – human CHT allosteric activation; AID 488977; CHT-expressing cells, membrane potential dye, choline EC20; active compounds read high; LV-AA mutant CHT in HEK293 cells; B-score at 10 µM; Q9GZV3; 310,000 tested, 0.49% active;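 active means initial fluorescence not abnormally high and integrated response B-score, plate-corrected, over 3 SD above library mean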
GPR7 antag conf – confirmation of human GPR7 antagonists; shares compounds with GPR7 antag; GPR7-expressing cells, calcium fluorescence antagonist mode; inhibition, % at 4.4 µM; 2,400 tested, 52% active; AID 1952; in the data active means inhibition above about 24%;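 further: stimulated with the GPR7 agonist NPW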
MCHR1 antagonist – counter-screen for GPR7 antagonists: antagonists of human MCHR1; shares compounds with GPR7 antag; MCHR1-expressing cells, fluorescence antagonist assay; inhibition, % at 4.4 µM; 2,400 tested, 62% active; in the data active means inhibition above about 22%
CHT block conf – human CHT inhibition, confirmatory screen. shares compounds with CHT inh. CHT-expressing cells, choline membrane potential dye; LV-to-AA substituted CHT, HEK293 cells. CHT activity remaining % of control (active compounds read low), % at 10 µM. 2,400 tested, 70% active;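 active means choline transporter activity left, mean of duplicates at 10 µM, below buffer-only control mean minus 3 SD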;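 further: depolarization triggered by choline at its EC90 following an EC20 pre-addition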
HEK293 CHT ctr – activity in parental HEK293 cells lacking CHT; shares compounds with CHT inh; membrane potential dye, choline response; active = decrease or increase beyond buffer ±3SD; membrane potential ratio readout (active if shifted either direction beyond buffer ±3SD; no single direction) at 10 µM; 2,400 tested, 4% active; AID 493222;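 further: parental cells lack the transporter so any hit is non-specific; ratio is peak minus trough fluorescence over baseline after EC90 choline challenge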
Of the large screens only hits and unclear results are named; the others gave an inactive call (follow-up assays come after a bar, where shown).

CCN(CC)CCCN(C(=O)c1ccco1)c1nc(-c2ccc(Cl)cc2)cs1	GPR7 antag 24, Kir21 block -6.2, CHT inh -6.3 | GPR7 antag conf 31 | MCHR1 antagonist 38 | CHT block conf 37% | HEK293 CHT ctr inactive
NS(=O)(=O)c1ccc(N2CCN(C(=O)c3ccco3)CC2)nc1	none (no result: GPR7 antag, Kir21 block, TMEM16A inh, CHT inh, CHT allo act)
CC(=O)N[C@H]1[C@H](OC2CCCCC2)O[C@H](COC(C)=O)[C@@H](OC(C)=O)[C@@H]1OC(C)=O	none
Cc1ccc(CN2C(=O)c3ccccc3Sc3ccc(C(=O)NCCCN4CCOCC4)cc32)cc1	GPR7 antag 29 (no result: Kir21 block) | GPR7 antag conf 40 | MCHR1 antagonist inactive
COc1ccc(N(C)S(=O)(=O)c2cccc(C(=O)NC3CCC(C)CC3)c2)cc1 (stereo not given)	GPR7 antag 40, CHT inh -6.3 | GPR7 antag conf 36 | MCHR1 antagonist 48 | CHT block conf 65% | HEK293 CHT ctr inactive
Cc1cc(C)c2nc3nc(C)c(C)cc3c(N)c2c1	none (no result: TMEM16A inh, CHT inh, CHT allo act)
NS(=O)(=O)c1ccc(CCNCc2cc(Cl)ccc2OCc2ccccc2)cc1	GPR7 antag 28, CHT inh -6.5 | GPR7 antag conf 27 | MCHR1 antagonist 57 | CHT block conf 50% | HEK293 CHT ctr inactive
CS(=O)(=O)c1ncc(Cl)c(C(=O)Nc2ccc(OC(F)F)cc2)n1	GPR7 antag 51, Kir21 block -5.3, CHT inh -6.5 | GPR7 antag conf 88 | MCHR1 antagonist 94 | CHT block conf 50% | HEK293 CHT ctr inactive
CN(C)c1ccc(Nc2ccc([N+](=O)[O-])cn2)cc1	GPR7 antag 24 | GPR7 antag conf 41 | MCHR1 antagonist inactive
CCOC(=O)c1[nH]c2ccc(OC)cc2c1NS(=O)(=O)c1ccc(OC)cc1OC	GPR7 antag 22 | GPR7 antag conf 32 | MCHR1 antagonist inactive
c1ccc(CNc2c3c(nc4ncnn24)CCCC3)nc1	none
O=c1[nH][nH]c(=O)c(Cl)c1Cl	none (no result: GPR7 antag, Kir21 block, TMEM16A inh, CHT inh, CHT allo act)
CC(C)OC(=O)CN1CCN(S(=O)(=O)c2cc(Cl)ccc2Cl)CC1	GPR7 antag 27, CHT inh -6.4 (no result: Kir21 block) | GPR7 antag conf inactive | MCHR1 antagonist inactive | CHT block conf 66% | HEK293 CHT ctr inactive
Cc1cc(C)cc(NC(=O)C2CCN(S(=O)(=O)c3ccc4c(c3)NC(=O)C(C)S4)CC2)c1 (stereo not given)	GPR7 antag 30 | GPR7 antag conf 25 | MCHR1 antagonist 46
Cc1ccc(NC(=O)CN2CCN(C)CC2)cc1S(=O)(=O)N1CCOCC1	none (no result: GPR7 antag)
O=C(c1cccc([N+](=O)[O-])c1)N1CCN(c2cccc(Cl)c2)CC1	GPR7 antag 23 | GPR7 antag conf 31 | MCHR1 antagonist 24
CCn1c(SCc2ccccc2)nnc1-c1ccc(S(=O)(=O)N2CCCCC2)cc1	GPR7 antag 33, CHT inh -5.9 | GPR7 antag conf inactive | MCHR1 antagonist 33 | CHT block conf inactive | HEK293 CHT ctr inactive
CC(=O)c1cccc(OCc2cc(C(=O)N(C)Cc3cnccn3)no2)c1	none
Cc1ccc(NC(=O)CSCC(=O)N2CCN(c3cccc(C(F)(F)F)c3)CC2)cc1	none (no result: GPR7 antag)
CN(C)S(=O)(=O)c1cccc(NC(=O)c2sccc2-c2ccccc2)c1	none
CC#CCN(CC#CC)S(=O)(=O)c1ccc(-n2cnnn2)c(OC)c1	GPR7 antag 24, CHT inh -6.8 | GPR7 antag conf inactive | MCHR1 antagonist inactive | CHT block conf 59% | HEK293 CHT ctr inactive
O=C(c1cc(-c2ccc(F)cc2)on1)N1CCCC1	none
CCOc1ccccc1-n1c(C)nc2cc(C(=O)O)ccc21	GPR7 antag 28 | GPR7 antag conf inactive | MCHR1 antagonist inactive
CN(C)CCNC(=O)/C(=C/c1ccc(-c2ccc(Cl)cc2)o1)NC(=O)c1ccccc1	none
COc1cc(O)c(CCC(=O)c2ccc(OC)c(OC)c2)c(OC)c1	none
CS(=O)(=O)N(CC(O)Cn1c2ccccc2c2ccccc21)c1ccccc1 (stereo not given)	GPR7 antag 28 | GPR7 antag conf 35 | MCHR1 antagonist 34 | CHT block conf inactive | HEK293 CHT ctr inactive
NC(=O)C1CCN(c2nc(-c3ccc4ccccc4c3)cs2)CC1	none (no result: GPR7 antag, Kir21 block, TMEM16A inh, CHT inh, CHT allo act)
C=C1CCc2c([nH]c3ccc(OCC(C)C)cc23)C1=O	GPR7 antag 57 | GPR7 antag conf 91 | MCHR1 antagonist 97
O=[N+]([O-])c1c(Nc2cccc(O)c2)cc(Cl)c2nonc12	GPR7 antag 35, Kir21 block -7.4, TMEM16A inh 25, TMEM16A act -11, CHT inh -7.4 | GPR7 antag conf 81 | MCHR1 antagonist 101 | CHT block conf 28% | HEK293 CHT ctr inactive
CC(C)(C)c1cc(CN2CCCCC2)cc(C(C)(C)C)c1O	GPR7 antag 23 (no result: TMEM16A act) | GPR7 antag conf inactive | MCHR1 antagonist 29
O=C(CCCCCN1C(=O)c2ccccc2C1=O)Nc1ccc2c(c1)OCCO2	none
O=C(CCC(=O)N1CCOc2ccccc21)NCCc1ccccc1	none
OC(CNCc1ccccn1)c1ccccc1 (stereo not given)	none
O=C(CN1C(=O)C(=O)N(C2CCCC2)C1=O)Nc1ccc([N+](=O)[O-])cc1	none (no result: GPR7 antag, Kir21 block, TMEM16A inh, CHT inh, CHT allo act)
COCc1cc(C)nc(OCC(=O)N/N=C/c2ccc(-c3cc([N+](=O)[O-])ccc3Cl)o2)c1C#N	none
Cc1cccc(OCC(O)Cn2c(=N)n(Cc3ccccc3)c3ccccc32)c1 (stereo not given)	GPR7 antag 31, Kir21 block -10, CHT inh -12 | GPR7 antag conf 36 | MCHR1 antagonist 69 | CHT block conf 57% | HEK293 CHT ctr inactive
O=C(c1cccc(Cl)c1)N1CCN(C2CCCCC2)CC1	GPR7 antag 50 | GPR7 antag conf inactive | MCHR1 antagonist inactive
Cc1ccc(OCC(O)Cn2c(=N)n(Cc3ccccc3)c3ccccc32)cc1 (stereo not given)	GPR7 antag 33, Kir21 block -6, CHT inh -9 | GPR7 antag conf 37 | MCHR1 antagonist 61 | CHT block conf 51% | HEK293 CHT ctr inactive
Cc1n[nH]c(C)c1N1C(=O)c2cccc3c(N4CCCCCC4)ccc(c23)C1=O	GPR7 antag 52 | GPR7 antag conf 41 | MCHR1 antagonist 56
C=CCn1c(CNS(=O)(=O)c2ccc(Br)cc2)n[nH]c1=S	none

Bioassay records deposited in PubChem BioAssay by several laboratories.
